Measured values reported in PubChem BioAssay (EPA / NIEHS).
Calls of active or inactive are those of the source. The calls were made as follows: active = hit-call score of the fitted dose curve at least 0.9, where 1 is the maximum; inactive = score below 0.9.

Legend:
[1] = ATG_ISRE_CIS: Attagene CIS-FACTORIAL HepG2 Assay for human Interferon Regulatory Factor 1 (IRF1) binding to an Interferon-Stimulated Response Element (ISRE) (AID 2282948); settings: HepG2 ISRE cis-reporter (Attagene), mRNA transcription readout; actives raise or lower the signal
Method in brief: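 Read-out: fluorescent RT-PCR products resolved by capillary electrophoresis, reporting endogenous transcription factor activity via ISRE-driven reporter mRNA in transfected HepG2 cells dosed for 24 h; gain or loss fitted relative to DMSO.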

[2] = ATG_M_32_CIS: Attagene CIS-FACTORIAL HepG2 Assay for M32 Transcription Factor (Internal Marker) (AID 2282949); settings: HepG2 Attagene cis-factorial M32 reporter, mRNA; actives raise or lower the signal;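 also: background control marker of the multiplexed CIS panel rather than a real target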
Method in brief: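 Using DMSO as baseline, bidirectional curve fits were applied to reporter mRNA signals. These came from transiently transfected HepG2 cells exposed for 24 h, with RNA analysed by RT-PCR, FAM primer extension, HpaI digestion and CE.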

[3] = ATG_M_06_CIS: Attagene CIS-FACTORIAL HepG2 Assay for M06 Transcription Factor (Internal Marker) (AID 2282950); settings: HepG2 Attagene CIS-FACTORIAL M06 internal marker reporter; actives raise or lower the signal
Method in brief: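 Serves as a background control readout. Transfected HepG2 exposed to compounds for 24 h, then reporter transcripts quantified by fluorescent RT-PCR and capillary electrophoresis. Both directions fitted against DMSO baseline.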

[4] = target: Hypoxia-inducible factor 1-alpha (Homo sapiens) (UniProt Q16665); assay: ATG_HIF1a_CIS: Attagene CIS-FACTORIAL HepG2 Assay for human Hypoxia Inducible Factor 1 (HIF1A) (AID 2282951); settings: HepG2 Attagene cis-factorial HIF1a reporter transcription; actives raise or lower the signal
Method in brief: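 Activity is fitted in both directions relative to DMSO. Reporter transcripts are read by RT-PCR, fluorescent primer extension and capillary electrophoresis after 24 h chemical treatment. The cells are HepG2 carrying transiently transfected cis-element-driven reporter units responding to endogenous factors.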

[5] = target: Hepatocyte nuclear factor 6 (Homo sapiens) (UniProt Q9UBC0); assay: ATG_HNF6_CIS: Attagene CIS-FACTORIAL HepG2 Assay for human Hepatocyte Nuclear Factor 6 (HNF6) (AID 2282952); settings: HepG2 Attagene cis-factorial HNF6 reporter transcription; actives raise or lower the signal
Method in brief: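 Twenty-four-hour chemical treatment of reporter-transfected HepG2 cells precedes RNA isolation, DNase-treated reverse transcription and PCR of reporter sequences. Labelled fragments are sized by capillary electrophoresis and fitted bidirectionally versus DMSO.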

[6] = target: Heat shock factor protein 1 (Homo sapiens) (UniProt Q00613); assay: ATG_HSE_CIS: Attagene CIS-FACTORIAL HepG2 Assay for human Heat Shock Transcription Factor 1 (HSE) (AID 2282953); settings: HepG2 HSE cis-reporter, Attagene RNA transcription; actives raise or lower the signal
Method in brief: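 Endogenous transcription factor activity in transiently transfected HepG2, read as reporter mRNA by RT-PCR with fluorescent capillary electrophoresis after 24 h. Gain or loss of signal fitted versus DMSO baseline.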

[7] = ATG_MRE_CIS: Attagene CIS-FACTORIAL HepG2 Assay for human Metal Responsive Element (MRE) (AID 2282954); settings: HepG2 MRE cis-reporter transcription, Attagene multiplex; actives raise or lower the signal
Method in brief: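 RT-PCR/capillary electrophoresis readout of reporter mRNA, 24 h post-dosing, in HepG2 cells transfected with multiplexed cis-regulated reporter constructs. Gain or loss of signal fitted bidirectionally against DMSO baseline.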

[8] = ATG_PBREM_CIS: Attagene CIS-FACTORIAL HepG2 Assay for human Phenobarbital-responsive Enhancer Module (PBREM) (AID 2282955); settings: HepG2 PBREM cis-reporter, Attagene multiplexed transcription; actives raise or lower the signal
Method in brief: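 Endogenous transcription factor activity was read from reporter transcripts in transiently transfected human HepG2 liver cells after 24 h dosing. RT-PCR products were fluorescently labelled, HpaI-cut and sized by capillary electrophoresis; activity fitted bidirectionally against DMSO baseline.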

[9] = target: Paired box protein Pax-6 (Homo sapiens) (UniProt P26367); assay: ATG_Pax6_CIS: Attagene CIS-FACTORIAL HepG2 Assay for human Paired Box 6 (PAX6) (AID 2282956); settings: HepG2 CIS-FACTORIAL PAX6 reporter transcription, RNA readout; actives raise or lower the signal
Method in brief: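 Readout: reporter transcript fluorescence after RT-PCR and capillary electrophoresis. Cells: HepG2, transiently transfected with cis-regulated MRTUs. Exposure 24 h. Gain or loss of signal fitted bidirectionally relative to DMSO.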

[10] = ATG_PXRE_CIS: Attagene CIS-FACTORIAL HepG2 Assay for human Pregnane X Receptor Element (PXRE) (AID 2282957); settings: HepG2 Attagene CIS-FACTORIAL PXRE reporter, mRNA; actives raise or lower the signal
Method in brief: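 Bidirectional activity, baselined to DMSO, derived from reporter mRNA fluorescence (RT-PCR plus capillary electrophoresis) in HepG2 cells bearing cis-promoter reporter units, 24 h exposure.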

[11] = ATG_PPRE_CIS: Attagene CIS-FACTORIAL HepG2 Assay for human Peroxisome Proliferator-activated Response Element (PPRE) (AID 2282958); settings: HepG2 PPRE cis-element reporter, Attagene transcription factor profiling; actives raise or lower the signal
Method in brief: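 Endogenous PPRE-driven transcription is measured in HepG2 cells carrying transfected multi-reporter constructs. Reporter transcripts are quantified by RT-PCR, HpaI digestion and capillary electrophoresis 24 h after dosing. DMSO baseline, bidirectional fit.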

[12] = ATG_RORE_CIS: Attagene CIS-FACTORIAL HepG2 Assay for human RAR-related Orphan Receptor Element (RORE) (AID 2282959); settings: HepG2 Attagene cis-factorial RORE reporter, mRNA; actives raise or lower the signal
Method in brief: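 RORE reporter transcripts reflecting endogenous factor activity were read after 24 h compound exposure of transfected HepG2 cells, using reverse transcription, PCR, fluorescent labelling and capillary electrophoresis sizing. Gain or loss fitted against DMSO.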

[13] = ATG_Sox_CIS: Attagene CIS-FACTORIAL HepG2 Assay for human SRY-box transcription factor (SOX) (AID 2282960); settings: HepG2 Attagene cis-factorial SOX reporter, mRNA; actives raise or lower the signal
Method in brief: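 Reporter transcripts, measured by RT-PCR and capillary electrophoresis of labelled fragments, report endogenous SOX transcription factor activity. Transiently transfected human HepG2 cells receive chemical for 24 h; changes in either direction are fitted relative to DMSO.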

[14] = target: Transcription factor Sp1 (Homo sapiens) (UniProt P08047); assay: ATG_Sp1_CIS: Attagene CIS-FACTORIAL HepG2 Assay for human Specificity Protein 1 (Sp1) (AID 2282961); settings: HepG2 Sp1 cis-reporter transcription, actives raise or lower the signal
Method in brief: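 Read-out is reporter transcript level, measured by RT-PCR and fluorescent capillary electrophoresis after 24 h chemical treatment. System: transiently transfected HepG2 cells reporting endogenous transcription factor activity; gain or loss fitted against DMSO baseline.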

[15] = ATG_SREBP_CIS: Attagene CIS-FACTORIAL HepG2 Assay for human Sterol Regulatory Element Binding (SREBP) (AID 2282962); settings: HepG2 Attagene cis-factorial SREBP reporter, mRNA; actives raise or lower the signal
Method in brief: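 Readout: fluorescent reporter-transcript peaks resolved by capillary electrophoresis after RT-PCR. Cells were human HepG2 carrying transfected cis-promoter reporter constructs, dosed for 24 h. Gain or loss of signal was fitted against DMSO controls.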

[16] = target: Signal transducer and activator of transcription 3 (Homo sapiens) (UniProt P40763); assay: ATG_STAT3_CIS: Attagene CIS-FACTORIAL HepG2 Assay for human Signal Transducer and Activator of Transcription 3 (STAT3) (AID 2282963); settings: HepG2, Attagene cis-factorial STAT3 reporter transcription; actives raise or lower the signal
Method in brief: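 Readout: fluorescent reporter mRNA fragments resolved by capillary electrophoresis. Setup: HepG2 transfected with MRTUs reporting endogenous transcription-factor activity, dosed 24 h. Gain or loss of signal fitted bidirectionally against DMSO control.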

[17] = ATG_TCF_b_cat_CIS: Attagene CIS-FACTORIAL HepG2 Assay for human T-Cell-Factor with beta-catenin (TCF/b-cat) (AID 2282965); settings: HepG2 TCF/beta-catenin cis-reporter transcription, actives raise or lower the signal
Method in brief: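 HepG2 cells transiently transfected with cis-promoter-driven multiplexed reporter units; reporter mRNA measured 24 h after dosing by RT-PCR, FAM labelling, HpaI digestion and capillary electrophoresis. Bidirectional fitting relative to DMSO baseline.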

[18] = ATG_GRE_CIS: Attagene CIS-FACTORIAL HepG2 Assay for human Glucocorticoid Response Elements (GRE) (AID 2282947); settings: HepG2 GRE cis-reporter, Attagene multiplex mRNA; actives raise or lower the signal
Method in brief: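 Read-out: fluorescent reporter-transcript fragments separated by capillary electrophoresis after RT-PCR. Transiently transfected HepG2 cells carrying cis-element-driven reporter units were dosed for 24 h; gain or loss of signal fitted against DMSO control.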

[19] = ATG_TA_CIS: Attagene CIS-FACTORIAL HepG2 Assay for human TA Basal Promoter (AID 2282964); settings: HepG2 Attagene CIS-factorial TA basal promoter reporter; actives raise or lower the signal
Method in brief: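 Background-control readout: TA basal promoter reporter mRNA, fitted in both directions relative to DMSO. Measured by RT-PCR and capillary electrophoresis 24 hours after treating HepG2 human liver cells transiently carrying multiplexed cis-regulated reporter constructs.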

[20] = target: Bile acid receptor (Homo sapiens) (UniProt Q96RI1); assay: ATG_IR1_CIS: Attagene CIS-FACTORIAL HepG2 Assay for human Nuclear Receptor Subfamily 1 Group H Member 4 (NR1H4), IR1 submotif (AID 2282946); settings: IR1 reporter transcription, actives raise or lower the signal
Method in brief: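 Fluorescence of capillary-separated, HpaI-digested RT-PCR reporter products gave IR1-element mRNA induction in HepG2 cells 24 h after dosing. Endogenous transcription factors drove the cis-regulated reporters; activity was fitted bidirectionally against DMSO.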

Measured: AC50

Chain of Paired box protein Pax-6 (Homo sapiens) (P26367 whole entry, looked up): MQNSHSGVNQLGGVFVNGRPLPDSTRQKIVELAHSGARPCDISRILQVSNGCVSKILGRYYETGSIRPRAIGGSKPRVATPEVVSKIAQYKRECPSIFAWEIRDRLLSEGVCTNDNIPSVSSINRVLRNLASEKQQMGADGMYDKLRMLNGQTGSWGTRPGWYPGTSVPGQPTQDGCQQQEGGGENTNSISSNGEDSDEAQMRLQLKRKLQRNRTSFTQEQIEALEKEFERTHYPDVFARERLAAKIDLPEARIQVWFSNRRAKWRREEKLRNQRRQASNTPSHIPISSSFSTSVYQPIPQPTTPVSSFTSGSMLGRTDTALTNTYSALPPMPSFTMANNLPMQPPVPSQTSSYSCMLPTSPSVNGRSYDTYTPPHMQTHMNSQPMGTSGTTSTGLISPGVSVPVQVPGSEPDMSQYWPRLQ
Chain of Transcription factor Sp1 (Homo sapiens) (P08047 whole entry, looked up): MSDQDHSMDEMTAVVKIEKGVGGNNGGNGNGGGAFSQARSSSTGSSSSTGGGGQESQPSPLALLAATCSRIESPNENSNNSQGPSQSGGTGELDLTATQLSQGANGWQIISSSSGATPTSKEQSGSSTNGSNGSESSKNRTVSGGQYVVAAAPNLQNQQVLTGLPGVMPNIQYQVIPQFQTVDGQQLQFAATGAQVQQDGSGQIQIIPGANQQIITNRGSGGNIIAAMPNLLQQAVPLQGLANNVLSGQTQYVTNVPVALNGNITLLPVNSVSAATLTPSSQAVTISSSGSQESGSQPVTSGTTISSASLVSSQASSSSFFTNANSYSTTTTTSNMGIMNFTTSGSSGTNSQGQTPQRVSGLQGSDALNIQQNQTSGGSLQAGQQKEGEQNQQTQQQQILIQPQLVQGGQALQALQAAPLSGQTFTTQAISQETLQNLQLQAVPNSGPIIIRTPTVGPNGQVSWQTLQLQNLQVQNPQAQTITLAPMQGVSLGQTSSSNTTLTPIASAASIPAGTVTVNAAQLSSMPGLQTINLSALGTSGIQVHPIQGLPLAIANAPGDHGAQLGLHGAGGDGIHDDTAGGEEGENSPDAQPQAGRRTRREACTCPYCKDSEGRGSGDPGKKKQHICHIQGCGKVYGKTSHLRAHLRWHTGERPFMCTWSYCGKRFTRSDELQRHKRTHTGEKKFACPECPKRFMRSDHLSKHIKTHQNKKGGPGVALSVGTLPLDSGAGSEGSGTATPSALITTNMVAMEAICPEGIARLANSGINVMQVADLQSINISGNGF
Chain of Heat shock factor protein 1 (Homo sapiens) (Q00613 whole entry, looked up): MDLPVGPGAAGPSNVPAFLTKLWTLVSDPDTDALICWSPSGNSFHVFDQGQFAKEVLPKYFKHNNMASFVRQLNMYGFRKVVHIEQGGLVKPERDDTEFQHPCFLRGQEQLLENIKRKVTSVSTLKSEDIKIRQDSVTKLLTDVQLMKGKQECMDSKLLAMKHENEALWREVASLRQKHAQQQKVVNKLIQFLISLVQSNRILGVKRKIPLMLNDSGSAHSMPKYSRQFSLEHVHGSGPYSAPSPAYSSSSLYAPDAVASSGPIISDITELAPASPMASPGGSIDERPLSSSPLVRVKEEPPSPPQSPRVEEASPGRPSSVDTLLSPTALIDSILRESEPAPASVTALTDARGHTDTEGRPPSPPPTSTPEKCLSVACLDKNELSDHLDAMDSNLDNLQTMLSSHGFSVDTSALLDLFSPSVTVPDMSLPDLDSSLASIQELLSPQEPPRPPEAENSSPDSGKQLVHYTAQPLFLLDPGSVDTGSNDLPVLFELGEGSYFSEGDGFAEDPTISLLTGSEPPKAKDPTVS
Chain of Hypoxia-inducible factor 1-alpha (Homo sapiens) (Q16665 whole entry, looked up): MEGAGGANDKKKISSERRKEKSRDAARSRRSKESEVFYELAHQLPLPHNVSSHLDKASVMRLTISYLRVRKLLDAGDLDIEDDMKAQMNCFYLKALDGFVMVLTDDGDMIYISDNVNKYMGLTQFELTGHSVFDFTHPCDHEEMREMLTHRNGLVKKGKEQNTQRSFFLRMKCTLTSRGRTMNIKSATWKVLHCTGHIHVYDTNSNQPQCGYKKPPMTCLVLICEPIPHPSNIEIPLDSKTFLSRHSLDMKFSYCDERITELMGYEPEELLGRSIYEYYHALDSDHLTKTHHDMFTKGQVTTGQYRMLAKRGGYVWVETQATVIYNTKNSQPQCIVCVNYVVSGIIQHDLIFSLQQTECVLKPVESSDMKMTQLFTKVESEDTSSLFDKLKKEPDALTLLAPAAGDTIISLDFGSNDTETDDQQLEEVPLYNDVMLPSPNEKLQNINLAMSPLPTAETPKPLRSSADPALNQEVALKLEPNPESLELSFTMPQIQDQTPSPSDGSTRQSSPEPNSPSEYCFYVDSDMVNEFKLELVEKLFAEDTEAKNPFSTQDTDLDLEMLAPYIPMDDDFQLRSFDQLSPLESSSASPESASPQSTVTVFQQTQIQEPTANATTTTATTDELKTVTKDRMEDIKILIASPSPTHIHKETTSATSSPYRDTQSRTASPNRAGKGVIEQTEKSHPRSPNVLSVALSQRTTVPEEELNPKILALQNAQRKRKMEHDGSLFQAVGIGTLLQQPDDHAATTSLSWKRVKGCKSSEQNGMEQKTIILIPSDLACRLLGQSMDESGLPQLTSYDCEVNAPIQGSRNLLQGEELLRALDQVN
Chain of Signal transducer and activator of transcription 3 (Homo sapiens) (P40763 whole entry, looked up, the tested form may be a part): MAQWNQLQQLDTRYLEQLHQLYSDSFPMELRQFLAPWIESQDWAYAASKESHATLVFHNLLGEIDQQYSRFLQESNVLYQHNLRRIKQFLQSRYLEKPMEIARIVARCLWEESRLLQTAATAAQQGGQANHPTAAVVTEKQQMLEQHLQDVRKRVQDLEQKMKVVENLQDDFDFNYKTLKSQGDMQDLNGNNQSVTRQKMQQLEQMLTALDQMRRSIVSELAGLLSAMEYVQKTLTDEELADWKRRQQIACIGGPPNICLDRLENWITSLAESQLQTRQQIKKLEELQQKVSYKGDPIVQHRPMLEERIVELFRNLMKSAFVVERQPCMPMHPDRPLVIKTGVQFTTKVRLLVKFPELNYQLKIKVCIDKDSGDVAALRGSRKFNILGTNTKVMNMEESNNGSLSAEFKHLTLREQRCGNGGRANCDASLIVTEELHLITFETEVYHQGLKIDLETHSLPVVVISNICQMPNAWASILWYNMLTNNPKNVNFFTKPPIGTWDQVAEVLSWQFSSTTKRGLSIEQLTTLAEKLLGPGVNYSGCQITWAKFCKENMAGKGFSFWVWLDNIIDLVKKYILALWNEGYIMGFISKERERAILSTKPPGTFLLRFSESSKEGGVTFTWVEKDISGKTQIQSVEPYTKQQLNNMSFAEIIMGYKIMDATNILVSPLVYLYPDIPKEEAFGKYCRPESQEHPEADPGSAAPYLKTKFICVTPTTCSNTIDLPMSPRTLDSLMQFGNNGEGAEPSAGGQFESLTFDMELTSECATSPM
Chain of Hepatocyte nuclear factor 6 (Homo sapiens) (Q9UBC0 whole entry, looked up, the tested form may be a part): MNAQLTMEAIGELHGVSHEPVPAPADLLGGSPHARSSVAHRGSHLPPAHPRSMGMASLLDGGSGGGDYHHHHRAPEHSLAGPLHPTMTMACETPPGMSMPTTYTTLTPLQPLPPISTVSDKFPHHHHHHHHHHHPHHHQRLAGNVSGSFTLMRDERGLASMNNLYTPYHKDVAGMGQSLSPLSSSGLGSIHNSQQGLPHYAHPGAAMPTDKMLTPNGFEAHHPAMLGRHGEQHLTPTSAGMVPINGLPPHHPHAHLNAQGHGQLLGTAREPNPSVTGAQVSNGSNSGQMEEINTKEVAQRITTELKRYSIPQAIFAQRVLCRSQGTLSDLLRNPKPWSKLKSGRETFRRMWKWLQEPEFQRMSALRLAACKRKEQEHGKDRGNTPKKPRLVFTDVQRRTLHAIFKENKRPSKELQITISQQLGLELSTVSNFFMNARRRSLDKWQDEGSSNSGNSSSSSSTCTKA
Chain of Bile acid receptor (Homo sapiens) (Q96RI1 whole entry, looked up): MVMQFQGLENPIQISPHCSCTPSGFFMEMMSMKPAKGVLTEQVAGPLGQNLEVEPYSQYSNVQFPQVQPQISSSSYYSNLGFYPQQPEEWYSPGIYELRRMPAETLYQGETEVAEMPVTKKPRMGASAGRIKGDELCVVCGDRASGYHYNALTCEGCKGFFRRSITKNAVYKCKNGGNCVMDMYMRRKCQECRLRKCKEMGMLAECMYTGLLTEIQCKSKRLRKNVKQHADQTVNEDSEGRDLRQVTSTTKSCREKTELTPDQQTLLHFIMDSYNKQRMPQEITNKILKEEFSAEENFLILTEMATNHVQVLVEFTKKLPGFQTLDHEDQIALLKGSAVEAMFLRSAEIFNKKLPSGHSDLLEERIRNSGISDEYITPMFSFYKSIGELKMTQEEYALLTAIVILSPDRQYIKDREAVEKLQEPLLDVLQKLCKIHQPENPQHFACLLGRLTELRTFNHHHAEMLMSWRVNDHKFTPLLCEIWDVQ

c1ccc2c(c1)Nc1ccccc1S2
active: [10] 17.1 µM
not listed: [18] | [19] | [20]
inactive: all other assays above

CC(C)(C)c1ccc(O)cc1
inactive: [1] | [2] | [3] | [6] | [12] | [16]
active: [4] 76.7 µM | [7] 164 µM | [9] 174 µM | [10] 26 µM | [13] 175 µM | [14] 175 µM | [15] 26.8 µM | [17] 148 µM

CSC(C)(C)C=NO
not listed: [2] | [15] | [17] | [20]
inactive: all other assays above

ClC(Cl)c1ccccc1
not listed: [15] | [17] | [20]
inactive: all other assays above

Cc1cccc(N)c1
not listed: [11] | [18] | [20]
inactive: all other assays above

O=[N+]([O-])c1ccccc1
not listed: [2] | [6] | [8] | [20]
inactive: all other assays above

NC(=O)C(F)(F)C(F)(F)F
not listed: [2] | [11] | [19]
inactive: all other assays above

CCN(CC)c1ccccc1
not listed: [2] | [8] | [11] | [15]
inactive: all other assays above
